Laboratory results from PubChem BioAssay AID1476 (National Center for Advancing Translational Sciences (NCATS), 2009).
Several values for one entry are separate records, joined by “and”; a condition that tells them apart may be missing. Identical values can stand only once. The campaign covered roughly 200,000 compounds. About 4,500 (2.2%) were called active. About 12% were inconclusive and are not listed. What follows is part of a selection rich in actives, with near analogues and random picks from the rest. Some compounds were tested as several samples or in several runs, with calls that do not always agree. A number with no mark means an inactive call. Calls follow the shape of the dose curve; as a rule, active = well fitted inhibition curve with a large enough effect; inconclusive = small, poorly fitted or top-dose-only effect, or effect the other way; inactive = flat fitted curve, though single readings scatter.
Also: nearly all actives have a fitted effect of over 40% in size.
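For max response, negative = inhibition in this document: plate controls were enzyme without inhibitor for no effect and buffer without enzyme for full effect.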
Potency is read from the fitted curve at half-maximal effect.

Each molecule was assayed against Cruzipain (Trypanosoma cruzi) (UniProt P25779) (assay: qHTS Assay for Promiscuous and Specific Inhibitors of Cruzain (without detergent)). Details: purified cruzain, Z-FR-AMC fluorescence, no detergent.
Chain of Cruzipain (Trypanosoma cruzi) (P25779 123-467 limits assumed): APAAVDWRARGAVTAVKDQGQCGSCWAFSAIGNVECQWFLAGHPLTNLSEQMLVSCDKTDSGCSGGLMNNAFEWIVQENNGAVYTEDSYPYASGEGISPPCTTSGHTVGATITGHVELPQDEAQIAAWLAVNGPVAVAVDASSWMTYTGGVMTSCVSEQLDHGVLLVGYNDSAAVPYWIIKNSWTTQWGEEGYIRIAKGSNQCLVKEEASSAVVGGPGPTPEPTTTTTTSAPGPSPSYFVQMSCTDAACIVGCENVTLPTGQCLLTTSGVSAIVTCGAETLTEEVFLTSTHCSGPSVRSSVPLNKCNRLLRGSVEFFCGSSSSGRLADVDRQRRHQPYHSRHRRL
Method in brief: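 Detergent-free condition (0.00005% Triton X-100) in acetate buffer pH 5.5 with DTT. 1.5 nM enzyme and compound were pre-mixed 15 min, then 2 uM Z-FR-AMC substrate added; reaction progress from fluorescence change between first and third reads (60 s).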
With `Cc1ccccc1OCC(=O)NCC(=O)OCC(=O)c1ccc2ccccc2c1` the Potency was 10 µM (active). For `Cc1ccc(CCC(=O)Nc2ncc(Cc3cc(Cl)ccc3Cl)s2)o1`, the Potency was 25.1 µM (active). Work on `O=C(CSc1nc(C2CC2)nc2ccccc12)Nc1ccc2c(c1)OCCO2` yielded a max response, negative = inhibition of 2.26%. With `O=C(c1ccccc1)N1CCN(c2ccc([N+](=O)[O-])c(NCc3ccco3)c2)CC1` the max response, negative = inhibition was -12.2%. `O=C(CCCCn1c(=O)[nH]c2ccccc2c1=O)NCc1ccc2c(c1)OCO2` was tested, and the max response, negative = inhibition was 8.55%. With `Cc1ccc(/C=N/NC(=O)CSc2nc3ccccc3o2)cc1` the max response, negative = inhibition was -9.67%. Molecule `CCC(CC)c1nn2cc(-c3ccccc3)nc2s1` has a max response, negative = inhibition of -2.39%. In the case of `Cc1ccc(C)c(CNC(=O)c2cc3ccccn3n2)c1`, the max response, negative = inhibition is reported as -9.01%. `Cc1nn(C)cc1C(=O)NNC(=S)Nc1ccc(Cl)cc1` was tested, and the max response, negative = inhibition was -0.36%. For `COc1ccc(-c2[nH]c3c(c2-c2c(-n4cccc4)n(C)c(=O)n(C)c2=O)c(=O)n(C)c(=O)n3C)cc1`, the max response, negative = inhibition was -3.26%. `Cc1ccc(-c2nnc(SCC(=O)NCc3ccccc3)nc2-c2ccc(C)cc2)cc1` was tested, and the max response, negative = inhibition was -17.5%. `COc1cc2c(cc1O)C(SC)=NC(C)(C)C2` gave a max response, negative = inhibition of -12.8%. `Cc1ccc(-n2c(SCC(=O)N/N=C/C=C/c3ccccc3[N+](=O)[O-])nc3ccccc3c2=O)cc1` was tested, and the Potency was 25.1 µM (active). For `Cc1ccc(Nc2nnc(SCC(=O)c3cc4ccccc4o3)s2)cc1C`, the Potency was 15.8 µM (active). `Cc1cccc(-c2nc(SCc3ccc(Br)cc3)n3[nH]c(=O)cc3n2)c1` gave a max response, negative = inhibition of -2.63%. Molecule `CCCCOc1ccc(CN2C(=O)C(=O)c3cc(Br)cc(C)c32)cc1OC` has a max response, negative = inhibition of -26.4%. For `COc1cccc(NC(=O)Cn2c(=O)cc(C)c3c(C)nn(-c4cccc(F)c4)c32)c1`, the max response, negative = inhibition was -8.29%. For `Oc1c(Cl)cc(Cl)c(Cl)c1Cc1c(O)c(Cl)cc(Cl)c1Cl`, the Potency was 31.6 µM (active) and 25.1 µM (active) and the max response, negative = inhibition was -18.2%. `CCCNC(=O)CCC(=O)N1Cc2ccccc2Oc2ncccc21` was tested, and the max response, negative = inhibition was -4.94%. `CCCCCn1c(=O)[nH]c2cc(C(=O)NCCN(C)CCCC)ccc2c1=O` was tested, and the max response, negative = inhibition was 2.28%. For `Cc1ccccc1CNC(=O)C1CCCN(S(=O)(=O)N(C)c2ccc(F)cc2)C1` (centres undefined), the max response, negative = inhibition was 7.13%. For `CCS(=O)(=O)N1CCc2cc(C(=O)N3CCN(c4ccccc4OC)CC3)ccc21`, the max response, negative = inhibition was -11.9%. `O=C(CSc1nc2ccccc2nc1Cc1ccccc1)N1CCCCC1` showed a max response, negative = inhibition of -0.222%. For `CCCc1nc2ccccc2c(C(=O)OCC(=O)c2ccc3c(c2)NC(=O)CO3)c1CC`, the max response, negative = inhibition was -2.97%. For `Cc1ccccc1CN1C(=O)c2ccccc2Sc2ccc(C(=O)NCCCN3CCOCC3)cc21`, the max response, negative = inhibition was -3.52%. For `O=C(O)c1ccc(NC(=O)c2cccs2)cc1`, the max response, negative = inhibition was -2.86%. For `O=c1cc(CN2CCN(S(=O)(=O)/C=C/c3ccccc3)CC2)c2ccc(O)cc2o1`, the max response, negative = inhibition was -11.9%. For `CC1CCN(c2nc3ccc(C(=O)N4CCN(c5ccccc5)CC4)cc3s2)CC1`, the max response, negative = inhibition was -2.72%. `CN(Cc1ccccc1)C(=O)c1cn(C)c2ccc(S(=O)(=O)N(C)C3CCCCC3)cc2c1=O` was tested, and the max response, negative = inhibition was 5.7%. `CCOC(=O)c1c(NC(=S)NC(=O)/C=C/c2cccs2)sc(C)c1C` was tested, and the Potency was 10 µM (active). In the case of `Cc1ccc(-c2nnc(Nc3ccc(OCC(N)=O)cc3)c3ccccc23)cc1S(=O)(=O)NCC1CCCO1` (centres undefined), the max response, negative = inhibition is reported as 7.01%. `CN(C)c1ccnc(Oc2ccc(F)cc2)c1C#N` showed a max response, negative = inhibition of -8.17%. With `CCOc1cccc(NC(=O)c2ccc(F)c(S(=O)(=O)N(CC)c3cccc(C)c3)c2)c1` the max response, negative = inhibition was -18%. With `CC(C)c1cc(C(N)=O)c(NC(=O)c2cccc(COc3ccc(Br)cc3)c2)s1` the Potency was 5.01 µM (active). `CCOC(=O)c1sc(=S)n(-c2cccc(OC)c2)c1N` showed a max response, negative = inhibition of -7.85%. Molecule `CC(=O)c1c(C)[nH]c(C(=O)OCC(=O)Nc2sc3c(c2C#N)CCCC3)c1C` has a max response, negative = inhibition of 11.6%. For `COc1ccccc1N1CCN(C(=O)c2cc(-c3ccc(Br)cc3)on2)CC1`, the max response, negative = inhibition was 16.1%. With `Cn1nc(-c2ccccc2)c(CSc2cccc(Cl)c2)c1Cl` the max response, negative = inhibition was 2.52%. In the case of `O=C(Nc1ccccc1)/C(=C/c1ccc([N+](=O)[O-])cc1)NC(=O)c1ccccc1`, the Potency is reported as 10 µM (active). With `O=C(Nc1ccc(Cl)c(Cl)c1)N1CC=C(c2ccccc2)CC1` the Potency was 31.6 µM (active). Molecule `COc1ccc(Cn2c(C(=O)O)c(CNCCc3cccs3)c3ccc(OC)cc32)cc1` has a max response, negative = inhibition of -3.19%. `O=C(Nc1ccccc1)c1ccc2c(c1)OCO2` was tested, and the max response, negative = inhibition was 1.37%. In the case of `O=C(Cn1ncn2nc(-c3cccs3)cc2c1=O)NCc1cccc(Br)c1`, the max response, negative = inhibition is reported as -9.74%. For `O=C(Nc1c(C(=O)N2CCN(c3ccc(F)cc3)CC2)oc2ccccc12)c1ccco1`, the max response, negative = inhibition was -12.7%. In the case of `CC(=O)c1c(O)c(C)c(O)c(Cc2c(O)c3c(c(C(=O)/C=C/c4ccccc4)c2O)OC(C)(C)C=C3)c1O`, the Potency is reported as 7.94 µM (active) and the max response, negative = inhibition is reported as 24.8%. `CCOC(=O)c1c(NC(=S)Nc2ccccc2C)sc2c1CCC2` showed a max response, negative = inhibition of -25.8%. In the case of `CC(C)Oc1c(Br)cc(Br)cc1/C=N/NC(N)=S`, the Potency is reported as 0.158 µM (active). `Cc1ccc(C2=NN(C(=O)CSc3nc(N)cc(N)n3)C(c3ccco3)C2)cc1` (centres undefined) was tested, and the max response, negative = inhibition was 4.32%. For `CC(C)=CC(=O)Nc1nnc(-c2ccc(F)cc2)s1`, the Potency was 12.6 µM (active). Work on `Cn1nnc2c(N3CCN(c4ccccc4)CC3)ncnc21` yielded a max response, negative = inhibition of -1.23%. `Cc1ccc(NC(=O)CSc2nc3c([nH]c4ccccc43)c(=O)n2-c2ccccc2)cc1Cl` gave a max response, negative = inhibition of 2.09%. `C/C(=N\Nc1nc2ccccc2[nH]1)c1cccs1` was tested, and the Potency was 25.1 µM (active). Molecule `CCC(=O)Nc1ccc2nc(SCC(=O)N3CCc4ccccc43)sc2c1` has a max response, negative = inhibition of 26.9%. For `CC(C)c1ccc2c(c1)c(SC(C)(C)C)c(CC(C)(C)C(=O)O)n2Cc1ccc(Cl)cc1`, the Potency was 7.94 µM (active) and the max response, negative = inhibition was 1.55%. With `Cc1ccc(-c2nc3ccccc3[nH]2)cc1NC(=O)c1sc2ccccc2c1Cl` the Potency was 7.94 µM (active). With `CCc1cccc(C)c1NS(=O)(=O)c1c(C)nc2sccn2c1=O` the max response, negative = inhibition was 1.11%. With `O=C(COC(=O)c1cc(=O)[nH]c2ccccc12)Nc1nc(-c2cccc(Br)c2)cs1` the Potency was 15.8 µM (active). Molecule `Cc1ccc(CCNC(=O)c2ccc(CNS(=O)(=O)c3ccc(C)cc3)cc2)cc1` has a max response, negative = inhibition of -23%. For `COc1cccc(CNC(=O)c2ccc3c(c2)sc2nc(-c4cccc(OC)c4)cn23)c1`, the max response, negative = inhibition was -4.99%. For `Cc1ccc2oc3c(c(=O)c2c1)C(c1ccc(O)cc1)N(Cc1ccc2c(c1)OCO2)C3=O` (centres undefined), the max response, negative = inhibition was 3.18%. For `O=c1cc2nc(-c3ccccc3)nc(SCCOc3ccc(Cl)cc3)n2[nH]1`, the max response, negative = inhibition was 8.61%. Work on `COc1ccc(C(CC(=O)O)NC(=O)Cc2ccccc2)cc1` (centres undefined) yielded a max response, negative = inhibition of 10.2%. For `COc1ccccc1-c1nnc(C2CCN(C(=O)c3ccc(Cl)cc3)CC2)o1`, the max response, negative = inhibition was -7.8%. `O=S(=O)(NCC(c1ccccc1)N1CCc2ccccc21)c1ccccc1` (centres undefined) gave a max response, negative = inhibition of 4.54%. With `O=C(NCCCc1ccccc1)c1ccc2c(c1)sc1nc(-c3ccc(F)cc3)cn12` the max response, negative = inhibition was 4.05%. `COc1ccc(NC(=O)c2ccc(OC)cc2)cc1` was tested, and the max response, negative = inhibition was -1.58%. `O=C(c1ccc(CN2CCOCC2)cc1)N1CCN(c2ccccc2F)CC1` was tested, and the max response, negative = inhibition was -4.12%. `Cc1ccc(N2C(=O)C(Cc3ccccc3)NC2=S)cc1` (centres undefined) gave a max response, negative = inhibition of -8.99%. Work on `O=C1CCCC2=C1C(c1ccccc1)n1c(s/c(=C/c3cccc(F)c3)c1=O)=N2` (centres undefined) yielded a max response, negative = inhibition of -0.66%. `Cc1[nH]c2ccccc2c1C(c1ccccc1)c1cccs1` (centres undefined) was tested, and the max response, negative = inhibition was 3.04%. In the case of `CCOc1ccc(C(=O)c2cn(Cc3ccc(F)cc3)c3ccc(F)cc3c2=O)cc1`, the max response, negative = inhibition is reported as 3.78%. For `O=C(CSCc1cnn(-c2ccccc2)c1-n1cccc1)NCc1ccc(Cl)cc1`, the max response, negative = inhibition was 5.64%. In the case of `Cc1cc(C(=O)COC(=O)CNC(=O)c2ccc(F)cc2)c(C)n1Cc1ccco1`, the Potency is reported as 15.8 µM (active). `O=c1cc(-c2ccccc2)n2c(SCc3ccccc3)nnc2[nH]1` showed a max response, negative = inhibition of -3.24%. `O=C(COc1ccccc1F)OCc1cc(=O)n2nc(C3CCCCC3)sc2n1` was tested, and the max response, negative = inhibition was -11.4%. `CCOC(=O)Cn1c(=O)n(C2CCCCC2)c2nc(-c3cccc(OC)c3)nc(C(N)=O)c21` was tested, and the max response, negative = inhibition was -11%. In the case of `O=C(CSc1nnc(Nc2ccccc2)s1)Nc1cccnc1Cl`, the max response, negative = inhibition is reported as -18%. `CC(C)C12CN3CC(C(C)C)(CN(C1)C3c1ccc(OCc3ccccc3)cc1)C2=O` (centres undefined) gave a max response, negative = inhibition of 10.1%. `CCS(=O)(=O)N1CCc2cc(C(=O)NCc3ccc(OC)cc3)ccc21` was tested, and the max response, negative = inhibition was -7.6%. Work on `Cc1ccc(-c2c3c(=O)n(C)c(=O)n(C)c3cn2-c2ccccc2O)cc1` yielded a max response, negative = inhibition of 12.7%. `CC(CCCc1ccccc1)NC(=O)c1nn(-c2ccc(Cl)cc2)nc1CO` (centres undefined) showed a max response, negative = inhibition of 4.3%. `Oc1c(C(c2ccc(F)cc2)N2CCN(Cc3ccccc3)CC2)sc2nc(-c3ccco3)nn12` (centres undefined) gave a max response, negative = inhibition of 1.08%. With `CCn1c2ccccc2c2cc(NC(=O)COC(=O)c3cc(S(=O)(=O)N4CCCCC4)ccc3Cl)ccc21` the Potency was 6.31 µM (active). With `Cc1ccc(C(=O)Nc2nnc(-c3cccs3)s2)cc1C` the Potency was 15.8 µM (active). With `c1ccc(CSc2nnc(-c3ccco3)n2Cc2ccccc2)cc1` the max response, negative = inhibition was -8.71%. `Cc1cccc(NC(=O)CSc2nc3c([nH]c4ccccc43)c(=O)n2-c2cc(C)cc(C)c2)c1` was tested, and the max response, negative = inhibition was -19.8%.
